Reference: PubChem BioAssay (Tox21)
Inconclusive results are not listed. Calls of active or inactive are those of the source. Unless noted, calls follow the shape of the dose curve; as a rule, active = well fitted curve in the direction sought with a large enough effect in the repeat runs; inconclusive = weak or mixed curves; inactive = no such curve, though single readings can be large; an effect the other way counts as inactive or inconclusive.

Experiments:
[1] = qHTS RealTime-Glo MT Cell Viability Assay in HepG2 cells - 0 hour (AID 1224889); also: nearly all actives have a fitted effect of over 50% in size
Outline: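 HepG2 cells were seeded at 600 cells/well together with NanoLuc luciferase and a cell-permeant prosubstrate, preincubated 5 h at 37 C/5% CO2, then pin-dosed with compounds in DMSO. Nonlytic luminescence from viable cells was read at each time point.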

[2] = A CellTox Green Cytotoxicity Assay to monitor cytotoxicity in HepG2 cells - 8 hour (AID 1224890); also: nearly all actives have a fitted effect of over 45% in size; also: potency is read from the fitted curve at half-maximal effect
Outline: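 Using 1536-well format, dye-containing HepG2 suspension was seeded, allowed 5 h at 37 C/5% CO2, dosed by pintool with compounds, positive and negative controls, and imaged for fluorescence across 40 h.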

[3] = biological target: Estrogen receptor (Homo sapiens) (UniProt P03372); experiment: qHTS assay to identify small molecule antagonists of the estrogen receptor alpha (ER-alpha) signaling pathway using the BG1 cell line in the presence of 0.1 nM 17-beta-estradiol (AID 1259244); also: nearly all actives have a fitted effect of over 50% in size
Outline: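 Estradiol at 0.1 nM (final) stimulates the endogenous ER-alpha of VM7Luc4E2 cells carrying an ERE-driven luciferase; compounds are co-incubated 22 h at 37C and luciferase output quantified by luminescence.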

[4] = qHTS assay to identify small molecule HDAC inhibitors (AID 1259364);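 also: wild-type HCT-116 cells with endogenous class I/II HDAC activity; top concentration of the series differs between compounds; nearly all actives have a fitted effect of over 45% in size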
Outline: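 Read-out: luminescence of HDAC-Glo I/II reagent, 30 min RT, reflecting class I/II deacetylase activity in whole HCT-116 cells pre-exposed 2 h to DMSO-dissolved compounds.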

[5] = qHTS assay to identify small molecule HDAC inhibitors - cell viability counter screen (AID 1259365); also: series mostly up to about 92 µM; nearly all actives have a fitted effect of over 50% in size
Outline: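 Wild-type HCT-116 cells, 1,500/well, cultured overnight, then compound-treated 2 h at 37 C. Viability measured as ATP luminescence with CellTiter-Glo after 30 min at room temperature.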

[6] = qHTS assay to identify small molecule agonists of the sonic hedgehog signaling (Shh) pathway - cell viability counter screen (AID 1259366); also: nearly all actives have a fitted effect of over 50% in size
Outline: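 NIH/3T3-derived Gli1-Luc reporter cells, 2,000 per well, received compound after 4 h and were treated about 23 h at 37C. Viability measured in the same wells by CellTiter-Fluor fluorescence after 1 h.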

[7] = qHTS assay to identify small molecule antagonists of the sonic hedgehog signaling (Shh) pathway - cell viability counter screen (AID 1259367); also: nearly all actives have a fitted effect of over 55% in size
Outline: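 Cells: 3T3 Gli1-Luc, 2,000/well, 4 hr pre-incubation. Compounds in DMSO, then conditioned medium. Incubation 24 hr, 37C, 5% CO2. CellTiter-Fluor at 23 hr, 1 hr, fluorescence.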

[8] = qHTS assay to identify small molecule agonists of the sonic hedgehog signaling (Shh) pathway (AID 1259368; calls by dose curve;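 also: NIH/3T3-derived 3T3Gli1-Luc cells carrying a stable Gli1-driven firefly luciferase reporter; series mostly up to about 92 µM; nearly all actives have a fitted effect of over 15% in size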)
Outline: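 A Gli1 transcriptional response element controlled firefly luciferase in 3T3Gli1-Luc cells. Compounds and a positive control were added 4 hr after plating, and cells were incubated a further 24 hr at 37 C before luminescence detection.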

[9] = qHTS assay to identify small molecule antagonists of the sonic hedgehog signaling (Shh) pathway (AID 1259369; calls by dose curve; also: nearly all actives have a fitted effect of over 45% in size)
Outline: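 For antagonist detection, the reporter line received test compounds together with conditioned medium, incubated 24hr at 37 C, 5% CO2, then luminescence was recorded following 30min room-temperature luciferase reagent incubation.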

[10] = biological target: Estrogen receptor beta (Homo sapiens) (UniProt Q92731); experiment: qHTS assay to identify small molecule agonists of the estrogen receptor beta (ER-beta) signaling pathway (AID 1259377; active = well fitted activation curve with a large enough effect in the signal ratio in the repeat runs, not every such curve was filed as active; the % refers to the signal ratio)
Outline: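 ER-beta-UAS-bla HEK293T cells in medium with 2% charcoal-stripped FBS were exposed to compounds for 16 h at 37C. Beta-lactamase reporter activity was read as fluorescence after 2 h with LiveBLAzer B/G FRET substrate at room temperature.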

[11] = biological target: Estrogen receptor beta (Homo sapiens) (UniProt Q92731); experiment: qHTS assay to identify small molecule antagonists of the estrogen receptor beta (ER-beta) signaling pathway (AID 1259378; active = well fitted inhibition curve with a large enough effect in the signal ratio in the repeat runs, not every such curve was filed as active; the % refers to the signal ratio)
Outline: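 Antagonist mode: compounds added to beta-lactamase reporter HEK293T ER-beta-UAS cells stimulated with E2 (1nM final), 16 hr at 37C. LiveBLAzer B/G FRET substrate, 2 hours room temperature, fluorescence read-out.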

[12] = qHTS assay to identify small molecule agonists of the estrogen receptor beta (ER-beta) signaling pathway - cell viability counter screen (AID 1259380); also: nearly all actives have a fitted effect of over 30% in size
Outline: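 CellTiter-Glo read, 30 min RT, same wells as bla assay; cells ER-beta-UAS-bla HEK293T; 16 hr compound, 37C; medium 2% charcoal-stripped FBS.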

[13] = qHTS assay to identify small molecule antagonists of the estrogen receptor beta (ER-beta) signaling pathway - cell viability counter screen (AID 1259382);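 also: HEK293T cells carrying ER-beta-UAS-bla reporter stimulated with estradiol; series mostly up to about 92 µM; nearly all actives have a fitted effect of over 55% in size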
Outline: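 In this multiplexed counter screen, cells were seeded at 2,000 per well in medium with 2% charcoal-stripped FBS and incubated 6 hr before compound and 1nM final E2 were added. Sixteen hours later, ATP-based luminescence reported viability.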

[14] = A CellTox Green Cytotoxicity Assay to monitor cytotoxicity in HEK293 cells - 16 hour (AID 1224888); also: nearly all actives have a fitted effect of over 35% in size
Outline: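 Fluorescence intensity, read at 0, 8, 16, 24, 32 and 40 h of compound treatment, reflected dye binding to DNA of dead HEK293 cells; compounds (23 nL, DMSO) were added 5 h after plating cells with reagent.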

[15] = qHTS assay to identify small molecule antagonists of the androgen receptor (AR) signaling pathway using the MDA cell line in the presence of 0.5 nM R1881 - cell viability counter screen (AID 1259242); also: nearly all actives have a fitted effect of over 45% in size
Outline: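 Viability of MDA-kb2 cells was multiplexed with the luciferase AR readout; after 16 hr with compounds and R1881 at 0.5 nM final, CellTiter-Fluor fluorescence was recorded.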

[16] = qHTS assay to identify small molecule agonists of the androgen receptor (AR) signaling pathway in the presence of an antagonist - cell viability counter screen (AID 1259379);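 also: MDA-kb2 human breast cancer cells carrying an MMTV luciferase reporter; series mostly up to about 92 µM; nearly all actives have a fitted effect of over 25% in size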
Outline: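 Seed MDA-kb2 at 3,000 cells/well; incubate 5 hr, 37C, 0% CO2. Add nilutamide to 3.0uM final, then pin compounds at 15 concentrations. Incubate 16 hr. Add CellTiter-Fluor at 15 hr, read fluorescence after 1 hr.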

[17] = qHTS assay to identify small molecule antagonists of the estrogen receptor alpha (ER-alpha) signaling pathway using the BG1 cell line in the presence of 0.1 nM 17-beta-estradiol - cell viability counter screen (AID 1259241); also: nearly all actives have a fitted effect of over 40% in size
Outline: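 VM7Luc4E2 cells (endogenous full-length ER-alpha, 4xERE-luciferase), cultured 5 days in charcoal-stripped serum, exposed to compounds with 0.1 nM 17beta-estradiol (final) for 22 hr at 37C. Viability read in same wells as live-cell protease fluorescence after 30 min.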

[18] = qHTS assay to identify small molecule phospholipidosis (PLD) inducers (AID 1259344; active = well fitted curve in the direction sought with a large enough effect; an effect the other way counts as inactive or inconclusive)
Outline: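 Phospholipidosis is scored by imaging LipidTOX-stained pits in HepG2 cells exposed to compound for 24 h at 37 C; pit counts and integrated intensities per well and per cell serve as outputs.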

[19] = biological target: Androgen receptor (Homo sapiens) (UniProt P10275); experiment: qHTS assay to identify small molecule antagonists of the androgen receptor (AR) signaling pathway using the MDA cell line in the presence of 0.5 nM R1881 (AID 1259243); also: nearly all actives have a fitted effect of over 50% in size
Outline: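 Reporter cells cultured without CO2 receive test chemicals, then 0.5 nM R1881 final; after 16 hr at 37C, ONE-Glo is added and light output recorded.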

[20] = biological target: Androgen receptor (Homo sapiens) (UniProt P10275); experiment: qHTS assay to identify small molecule agonists of the androgen receptor (AR) signaling pathway in the presence of an antagonist (AID 1259381; calls by dose curve; also: nearly all actives have a fitted effect of over 15% in size)
Outline: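 Test compounds at 15 concentrations were incubated for 16hr with MDA-kb2 reporter cells in presence of 3.0uM nilutamide (final). Signal: ONE-Glo luciferase luminescence.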
% is scaled to controls: 0 for no effect and ±100 for the full control effect.

Sequence of Estrogen receptor (Homo sapiens) (P03372 whole entry, looked up): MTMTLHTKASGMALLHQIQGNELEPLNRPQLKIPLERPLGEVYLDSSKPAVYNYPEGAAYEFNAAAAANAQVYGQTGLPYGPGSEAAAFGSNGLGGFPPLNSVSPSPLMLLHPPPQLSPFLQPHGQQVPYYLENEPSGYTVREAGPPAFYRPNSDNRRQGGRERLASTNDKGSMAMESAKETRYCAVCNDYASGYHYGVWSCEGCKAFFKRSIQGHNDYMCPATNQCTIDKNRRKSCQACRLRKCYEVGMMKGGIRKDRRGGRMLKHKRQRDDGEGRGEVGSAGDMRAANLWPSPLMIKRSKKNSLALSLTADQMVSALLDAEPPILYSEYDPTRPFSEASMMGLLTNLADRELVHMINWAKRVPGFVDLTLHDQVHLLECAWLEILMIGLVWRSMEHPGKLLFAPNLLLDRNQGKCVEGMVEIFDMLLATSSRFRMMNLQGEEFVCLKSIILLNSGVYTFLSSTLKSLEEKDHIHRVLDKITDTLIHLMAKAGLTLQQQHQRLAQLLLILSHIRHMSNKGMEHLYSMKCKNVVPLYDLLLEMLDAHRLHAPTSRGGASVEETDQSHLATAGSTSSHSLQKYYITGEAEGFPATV
Sequence of Estrogen receptor beta (Homo sapiens) (Q92731 whole entry, looked up): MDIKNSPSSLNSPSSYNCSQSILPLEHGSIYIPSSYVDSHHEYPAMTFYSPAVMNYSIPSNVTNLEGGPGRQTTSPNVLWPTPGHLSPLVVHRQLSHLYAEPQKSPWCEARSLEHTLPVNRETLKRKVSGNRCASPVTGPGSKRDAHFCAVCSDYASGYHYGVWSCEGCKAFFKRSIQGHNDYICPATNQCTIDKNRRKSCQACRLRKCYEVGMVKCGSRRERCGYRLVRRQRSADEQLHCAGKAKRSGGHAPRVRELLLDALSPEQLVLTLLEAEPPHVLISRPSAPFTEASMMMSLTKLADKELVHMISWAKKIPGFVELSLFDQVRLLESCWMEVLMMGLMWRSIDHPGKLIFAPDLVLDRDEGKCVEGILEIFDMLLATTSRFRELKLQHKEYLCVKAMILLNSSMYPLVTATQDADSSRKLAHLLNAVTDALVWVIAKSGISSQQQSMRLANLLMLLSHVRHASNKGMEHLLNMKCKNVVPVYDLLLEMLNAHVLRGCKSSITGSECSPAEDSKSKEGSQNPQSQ
Sequence of Androgen receptor (Homo sapiens) (P10275 whole entry, looked up): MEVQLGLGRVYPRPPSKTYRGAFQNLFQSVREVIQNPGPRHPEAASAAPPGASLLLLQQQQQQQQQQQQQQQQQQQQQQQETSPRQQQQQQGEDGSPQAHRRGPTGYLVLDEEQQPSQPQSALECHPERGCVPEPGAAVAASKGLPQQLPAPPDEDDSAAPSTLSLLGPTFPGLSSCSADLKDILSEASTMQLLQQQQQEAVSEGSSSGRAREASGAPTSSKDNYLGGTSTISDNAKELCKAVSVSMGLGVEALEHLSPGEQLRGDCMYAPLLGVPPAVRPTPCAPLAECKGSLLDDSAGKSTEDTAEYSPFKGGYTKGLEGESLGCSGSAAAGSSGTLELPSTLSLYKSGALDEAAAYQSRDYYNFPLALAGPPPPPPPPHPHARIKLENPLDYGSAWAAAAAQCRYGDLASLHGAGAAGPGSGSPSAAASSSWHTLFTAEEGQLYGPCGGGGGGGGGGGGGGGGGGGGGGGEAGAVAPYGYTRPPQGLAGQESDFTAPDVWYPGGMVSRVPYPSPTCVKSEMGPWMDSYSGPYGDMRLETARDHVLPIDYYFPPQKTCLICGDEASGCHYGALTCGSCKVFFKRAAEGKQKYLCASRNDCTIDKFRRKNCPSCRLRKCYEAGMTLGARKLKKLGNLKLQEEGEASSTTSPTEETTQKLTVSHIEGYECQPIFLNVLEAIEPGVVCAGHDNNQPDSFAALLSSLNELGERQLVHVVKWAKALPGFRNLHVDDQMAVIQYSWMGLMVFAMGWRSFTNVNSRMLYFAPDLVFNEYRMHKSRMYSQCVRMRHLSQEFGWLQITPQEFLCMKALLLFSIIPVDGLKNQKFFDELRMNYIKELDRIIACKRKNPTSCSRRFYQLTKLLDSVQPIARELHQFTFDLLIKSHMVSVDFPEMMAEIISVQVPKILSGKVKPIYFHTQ

CC12CCC(C1)C(C)(C)C2O (stereo unspecified)
inactive: Potency [1] | outcome [3] | Potency [4] | outcome [5] | outcome [6] | outcome [7] | outcome [8] | Potency [9] | Potency [10] | Potency [11] | outcome [12] | outcome [13]
active: Potency [2] 1950 nM

CCCCOC(=O)C(C)O (stereo unspecified)
inactive: Potency [14] | Potency [1] | Potency [2] | outcome [15] | outcome [3] | outcome [5] | outcome [6] | outcome [7] | Potency [9] | outcome [16] | outcome [13]

CCCCOCC(C)O (stereo unspecified)
inactive: Potency [14] | Potency [1] | Potency [2] | outcome [15] | outcome [3] | Potency [4] | outcome [5] | outcome [7] | outcome [8] | Potency [9] | outcome [16] | outcome [12] | outcome [13]

CC(=O)C(C)O (stereo unspecified)
inactive: Potency [14] | Potency [1] | Potency [2] | outcome [15] | Potency [4] | outcome [5] | outcome [6] | outcome [8] | Potency [9] | Potency [10] | Potency [11] | outcome [16] | outcome [12] | outcome [13]

Cn1c(=O)c2c(ncn2CCO)n(C)c1=O
inactive: Potency [14] | Potency [1] | outcome [17] | outcome [15] | outcome [18] | Potency [4] | outcome [5] | outcome [6] | outcome [8] | Potency [9] | Potency [10] | Potency [11] | outcome [12] | outcome [13]

CCOC(=O)CC1(C)OCC(C)O1 (stereo unspecified)
inactive: Potency [14] | Potency [1] | Potency [2] | outcome [15] | outcome [3] | outcome [5] | outcome [8] | Potency [9] | Potency [10] | Potency [11] | outcome [16] | outcome [12] | outcome [13]

CNCCS(=O)(=O)O
inactive: Potency [14] | Potency [1] | Potency [2] | outcome [15] | Potency [4] | outcome [5] | outcome [6] | outcome [7] | outcome [8] | Potency [9] | Potency [11] | outcome [12] | outcome [13]

CCCCCCCCCCCCCCCCCCOCCO
inactive: activity change [14] 5.03% [at 15.8 µM, stronger effect = higher value] | activity change, negative = cytotoxicity [1] 2.77% [at 15.8 µM] | cytotoxicity increase [2] -4.91% [at 15.8 µM] | viability change, negative = cytotoxic [15] -0.694% [at 19 µM] | activity change, negative = inhibition [3] -1.58% [at 19 µM] | activity change, negative = inhibition [4] -2.36% [at 19 µM] | activity change, negative = cytotoxicity [5] 0.0538% [at 19 µM] | viability change, negative = cytotoxic [6] 1.32% [at 19 µM] | viability change, negative = cytotoxic [7] -0.0007% [at 19 µM] | activity change [8] -0.0679% [at 18.9 µM] | activation [10] -0.0155% [at 19 µM] | activity, negative = inhibition [11] 4.09% [at 19 µM] | activity change, negative = cytotoxicity [16] -11.2% [at 19 µM] | activity change, negative = cytotoxicity [12] -1.63% [at 19 µM] | activity change, negative = cytotoxicity [13] 4.32% [at 19 µM]

Nc1nc(-c2ccccc2)c(Br)c(=O)[nH]1
inactive: Potency [14] | Potency [1] | outcome [17] | Potency [19] | outcome [3] | outcome [18] | Potency [4] | outcome [5] | outcome [6] | outcome [8] | Potency [9] | outcome [16] | outcome [12] | outcome [20] | outcome [13]
